# MITF inh – blocks human microphthalmia-associated transcription factor; AlphaScreen MITF homodimerization, bead proximity signal; inhibition, % at 2.6 µM; hit rate 0.91% among 650,000; AID 1259374; in the data active means inhibition above about 50%;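 further: 0% = vehicle wells with protein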
# Target sequence (O75030 whole entry, looked up): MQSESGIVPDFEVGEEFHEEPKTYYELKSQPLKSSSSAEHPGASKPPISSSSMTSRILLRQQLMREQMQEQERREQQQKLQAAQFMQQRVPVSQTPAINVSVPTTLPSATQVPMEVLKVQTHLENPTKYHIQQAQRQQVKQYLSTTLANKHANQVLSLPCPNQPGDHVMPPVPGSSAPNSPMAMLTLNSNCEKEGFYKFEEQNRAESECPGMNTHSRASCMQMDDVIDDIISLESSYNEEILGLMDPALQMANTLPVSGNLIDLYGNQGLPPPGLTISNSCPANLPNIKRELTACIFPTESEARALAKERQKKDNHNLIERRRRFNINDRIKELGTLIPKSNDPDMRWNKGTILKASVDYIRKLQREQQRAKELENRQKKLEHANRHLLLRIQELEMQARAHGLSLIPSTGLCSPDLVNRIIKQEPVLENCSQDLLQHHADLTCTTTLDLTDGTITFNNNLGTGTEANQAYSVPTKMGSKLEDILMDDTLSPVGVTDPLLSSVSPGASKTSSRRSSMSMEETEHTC
# GPR151 activ – activates the human receptor GPR151 | activation, % at 11.2 µM | hit rate 1% among 650,000 | AID 1508602 | Q8TDV0 | PathHunter beta-arrestin GPR151 cells, luminescence; in the data active means activation above about 4.9%;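 further: 0% = median of compound wells and 100% = cells with positive control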
# FBW7 activator – activators of human E3 ligase FBW7 | Q969H0 | AlphaScreen FBW7–phospho-cyclin E peptide binding, activator screen | normalized activity (activation), % at 26.1 µM | hit rate 0.13% among 650,000; in the data active means normalized activity above about 1.9%;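 further: purified mutant Fbw7 with reduced substrate affinity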
# TEAD-YAP block – TEAD-YAP interaction inhibition; inhibition, % at 9.12 µM; AID 1259422; HEK-TIYL cells, TEAD-Gal4/YAP UAS-luciferase luminescence; hit rate 1.4% among 640,000; in the data active means inhibition above about 32%;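 further: 0% = median of test compound wells and 100% = reference inhibitor wells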
# GPR151 conf act – human GPR151 activation, confirmation screen | shares compounds with GPR151 activ | AID 1508609 | GPR151 PathHunter beta-arrestin cells, luminescence, 90 min; % of EA-reagent control over plate median | 6,700 tested, under 10 active | activation, % at 11.2 µM;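 active means mean percent activation across replicates above the confirmation screen cutoff of 4.91%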
# GPR119 ag – activates human GPR119 in a GPR151 counter-screen; shares compounds with GPR151 activ; GPR119 PathHunter beta-arrestin cells, luminescence, 90 min; 0 = compound-well median, 100 = enzyme-acceptor control; activation, % at 11.2 µM; hit rate 0.3% among 6,700;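 active means mean percent activation in the counterscreen above 29.09%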;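 further: counterscreen on off-target GPR119 to flag nonselective hits from the GPR151 activator screen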
# Starred values were filed as active, the others as inactive; nt = no result shown. This is a sample that favours compounds with a hit; in the whole collection about 3.4% have one here.
SMILES,MITF inh,GPR151 activ,FBW7 activator,TEAD-YAP block,GPR151 conf act,GPR119 ag
Cc1ccccc1OCC(=O)NN1CC(O)=C(c2nc(-c3ccc(F)cc3)cs2)C1=N,0,5.6*,0,7,1,0
COc1cc2c(cc1OC)C(C)N(C(=O)c1ccccc1Cl)CC2 (centres undefined),-7,0,0,0,nt,nt
O=c1[nH]c2ccccc2nc1C(F)(F)C(F)(F)C(F)(F)C(F)F,-7,5.5*,0,14,0,-4
CCC(=O)Nc1sc2c(c1C(=O)Nc1ccccc1C(=O)OC)CCC(C(C)(C)C)C2 (centres undefined),1,5.2*,0,-1,-1,-12
CC1=C/C(=N\OS(=O)(=O)c2ccccc2)C(C(C)C)=CC1=O,20,8.5*,0,-9,0,20
COc1ccccc1CN1CCC(C(=O)N2CCCC2)CC1,45,-1,0,-8,nt,nt
O=C(COC(=O)c1cccc(C(=O)OCC(=O)NC2CCCC2)n1)NC1CCCC1,4,-1,0,8,nt,nt
Nc1nc(NCc2cccc(C(F)(F)F)c2)cc(Nc2nccc3ccccc23)n1,-4,-2,1,12,nt,nt
Cc1cccc(/C=N/NC(=O)c2ccc(F)cc2)n1,1,1,0,-30,nt,nt
CCOc1ccccc1C(=O)Nc1cccc(C(F)(F)F)c1,9,-1,0,17,nt,nt
O=C(Nc1ccccc1)c1ccc(Cl)c(S(=O)(=O)NCc2ccccc2)c1,-2,8.2*,0,13,-1,-13
COCCNC(=O)/C(C#N)=C/c1c(C)[nH]c2ccccc12,11,0,0,-10,nt,nt
O=C(Cn1cnc2c(nnn2-c2cccc(F)c2)c1=O)NCc1ccco1,5,-1,0,-3,nt,nt
c1ccc(-n2cnc3c(NCc4nc5ccccc5[nH]4)nc(N4CCc5ccccc5C4)nc32)cc1,3,1,0,-13,nt,nt
COc1ccc(OC)c(C(=O)c2oc3ccc(Cl)cc3c2N)c1,-5,6.3*,0,50*,-1,0
Nc1ccc2nc(/C=C/c3ccccc3)[nH]c2c1,10,-9,0,15,nt,nt
Fc1ccccc1CSc1nnc(N2CCN(c3ccccc3)CC2)s1,1,0,0,-12,nt,nt
CCCOC(=O)c1c(NC(=O)OC)sc2c1CCC(C)C2 (centres undefined),13,6.0*,1,-4,-1,-8
Nc1cc2c(cc1C(=O)c1cccc(Br)c1)OCCO2,-2,5.4*,0,5,0,3
Cc1ccnc(-n2cccc2CN2CCc3c(nc(N4CCCC4)[nH]c3=O)C2)c1,5,5.0*,0,7,0,6
O=[N+]([O-])c1cccc(CNc2cccc(F)c2)c1,6,11*,0,5,1,3
COC(=O)C(C(=O)Nc1ccccc1C)C1CCCC1 (centres undefined),7,0,0,-6,nt,nt
COc1ccc(-c2cc(C#N)nc(N3CCN(c4ccccc4)CC3)n2)cc1,-14,5.2*,0,0,0,-3
CCOc1ccc(C(=O)NC(=S)Nc2ccccc2C(=O)OC)cc1,6,6.8*,0,-4,1,-9
CCCCCC(=O)N/N=C/c1cccc(OC)c1,10,5.2*,0,-9,0,-3
SMILES,MITF inh,GPR151 activ,FBW7 activator,TEAD-YAP block,GPR151 conf act,GPR119 ag
CC(=O)Nc1ccc(NC(=O)CSc2ncnc3c2cnn3-c2ccc(C)cc2C)cc1,3,5.2*,0,10,0,8
COc1ccc(S(=O)(=O)Nc2ccc(-c3cn4ccsc4n3)cc2)cc1C,6,13*,0,7,1,9
O=C(Cc1ccc(F)cc1)Nc1c2c(nn1-c1ccccc1)CS(=O)C2 (centres undefined),15,0,0,-3,nt,nt
Cc1c(C(=O)NN2CCOCC2)sc2ncn(C)c(=O)c12,8,2,0,3,nt,nt
O=C(O)CCC(=O)N1N=C(c2c(-c3ccccc3)c3cc(Br)ccc3[nH]c2=O)CC1c1ccco1 (centres undefined),-7,5.4*,0,8,0,3
COc1cccc(-n2cc(C(=O)Nc3ccccc3Cl)c3ccccc3c2=O)c1,6,-2,1,9,nt,nt
CCN(CC)S(=O)(=O)c1ccc(C(=O)OC2CCCCC2=O)cc1 (centres undefined),-8,-1,0,2,nt,nt

# Source: PubChem
